Experimental data as given in the supplement of paper PMC6411743.
± gives the standard deviation of the averaged measurements. About 5,400 targets were measured; listed, in parts, are those with the largest changes and a random draw of the rest.

Compound: Nc1nc2c(ncn2[C@@H]2O[C@H](COP(=O)(O)OP(=O)(O)OP(=O)(O)O)[C@@H](O)[C@H]2O)c(=O)[nH]1 [guanosine triphosphate]
Assay: NP40-soluble protein abundance relative to vehicle (solubility fold change) (ratio); higher = more soluble protein in presence of GTP
Procedure: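 Solubility proteome profiling in Jurkat crude lysate. Lysate was treated with Mg-GTP (0.1-10 mM) for 10 min at room temperature and 3 min at 37 °C, then solubilised with 0.8% NP40 and benzonase, followed by ultracentrifugation. Proteins were quantified by TMT10 LC-MS/MS; the value is the NP40-soluble abundance relative to the NP40-processed vehicle, from 3 independent experiments.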

Chain of UniProt P04179 (P04179 whole entry, one chain of several): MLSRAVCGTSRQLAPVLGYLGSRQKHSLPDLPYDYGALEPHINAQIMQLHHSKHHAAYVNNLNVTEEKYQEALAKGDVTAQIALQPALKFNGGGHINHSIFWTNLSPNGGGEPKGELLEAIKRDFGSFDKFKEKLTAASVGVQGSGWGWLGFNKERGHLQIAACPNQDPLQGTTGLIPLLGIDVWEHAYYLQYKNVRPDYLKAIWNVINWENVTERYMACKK
Chain of UniProt Q9Y3T6 (Q9Y3T6 whole entry, one chain of several): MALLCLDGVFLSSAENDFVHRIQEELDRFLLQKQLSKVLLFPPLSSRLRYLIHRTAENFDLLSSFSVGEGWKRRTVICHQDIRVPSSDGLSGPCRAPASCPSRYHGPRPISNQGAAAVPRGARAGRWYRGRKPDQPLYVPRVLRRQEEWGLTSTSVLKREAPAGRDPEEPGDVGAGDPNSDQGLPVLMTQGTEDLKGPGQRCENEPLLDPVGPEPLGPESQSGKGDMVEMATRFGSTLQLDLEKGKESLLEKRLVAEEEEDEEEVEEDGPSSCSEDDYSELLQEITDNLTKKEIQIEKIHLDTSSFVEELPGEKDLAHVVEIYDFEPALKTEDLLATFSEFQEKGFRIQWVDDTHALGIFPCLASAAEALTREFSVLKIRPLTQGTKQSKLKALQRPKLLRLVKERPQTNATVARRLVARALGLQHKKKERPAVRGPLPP
Chain of UniProt Q8NI36 (Q8NI36 whole entry, one chain of several): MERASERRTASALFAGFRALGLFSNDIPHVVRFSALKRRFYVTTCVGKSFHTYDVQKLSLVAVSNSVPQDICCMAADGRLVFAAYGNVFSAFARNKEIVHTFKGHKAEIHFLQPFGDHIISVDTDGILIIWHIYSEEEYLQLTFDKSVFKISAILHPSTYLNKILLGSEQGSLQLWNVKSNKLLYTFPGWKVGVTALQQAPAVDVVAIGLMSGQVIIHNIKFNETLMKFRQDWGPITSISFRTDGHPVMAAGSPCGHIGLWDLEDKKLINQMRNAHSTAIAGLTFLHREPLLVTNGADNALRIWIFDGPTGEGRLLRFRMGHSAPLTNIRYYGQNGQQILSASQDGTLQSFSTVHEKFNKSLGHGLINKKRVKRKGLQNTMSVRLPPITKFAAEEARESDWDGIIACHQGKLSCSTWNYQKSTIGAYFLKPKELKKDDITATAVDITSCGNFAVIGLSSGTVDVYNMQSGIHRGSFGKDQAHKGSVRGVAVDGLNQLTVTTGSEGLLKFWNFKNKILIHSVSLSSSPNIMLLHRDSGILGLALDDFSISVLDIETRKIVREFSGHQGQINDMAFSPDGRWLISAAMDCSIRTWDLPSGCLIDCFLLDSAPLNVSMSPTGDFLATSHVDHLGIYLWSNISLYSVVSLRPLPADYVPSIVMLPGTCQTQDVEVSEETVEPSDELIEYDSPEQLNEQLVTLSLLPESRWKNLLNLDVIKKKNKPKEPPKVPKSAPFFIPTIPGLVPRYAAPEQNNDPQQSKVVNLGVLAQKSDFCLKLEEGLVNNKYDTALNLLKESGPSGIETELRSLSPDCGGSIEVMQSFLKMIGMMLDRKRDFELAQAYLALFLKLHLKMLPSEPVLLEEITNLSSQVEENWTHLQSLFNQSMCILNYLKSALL
Chain of UniProt Q8WX92 (Q8WX92 whole entry, one chain of several): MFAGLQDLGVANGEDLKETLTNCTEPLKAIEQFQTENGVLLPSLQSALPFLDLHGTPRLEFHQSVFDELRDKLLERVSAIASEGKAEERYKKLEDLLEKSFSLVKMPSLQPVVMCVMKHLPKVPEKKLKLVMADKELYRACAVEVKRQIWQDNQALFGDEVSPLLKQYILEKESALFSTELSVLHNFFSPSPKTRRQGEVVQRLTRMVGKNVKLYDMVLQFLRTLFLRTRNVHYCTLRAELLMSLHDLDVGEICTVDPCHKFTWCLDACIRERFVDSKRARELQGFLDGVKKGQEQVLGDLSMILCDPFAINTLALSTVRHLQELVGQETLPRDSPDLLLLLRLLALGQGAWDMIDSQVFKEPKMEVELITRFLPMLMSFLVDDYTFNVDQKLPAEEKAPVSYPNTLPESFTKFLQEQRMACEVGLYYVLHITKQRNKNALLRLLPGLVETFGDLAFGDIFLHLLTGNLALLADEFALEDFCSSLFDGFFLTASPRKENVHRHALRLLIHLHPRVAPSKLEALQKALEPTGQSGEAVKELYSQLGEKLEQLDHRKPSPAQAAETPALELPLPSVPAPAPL
Chain of UniProt Q6NVY1 (Q6NVY1 whole entry, one chain of several): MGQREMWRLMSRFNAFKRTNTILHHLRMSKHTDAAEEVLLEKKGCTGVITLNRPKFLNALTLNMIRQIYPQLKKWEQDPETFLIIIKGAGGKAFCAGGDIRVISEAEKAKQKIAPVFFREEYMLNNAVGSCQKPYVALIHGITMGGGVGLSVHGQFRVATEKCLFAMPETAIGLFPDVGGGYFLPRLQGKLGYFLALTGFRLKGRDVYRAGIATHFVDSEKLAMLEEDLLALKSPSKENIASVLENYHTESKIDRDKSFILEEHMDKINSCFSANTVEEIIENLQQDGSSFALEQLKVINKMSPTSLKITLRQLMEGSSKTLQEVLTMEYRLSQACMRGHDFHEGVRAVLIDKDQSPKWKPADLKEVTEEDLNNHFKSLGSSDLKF

Target	NP40-soluble protein abundance (concentration: 0.1mM)	NP40-soluble protein abundance (concentration: 0.5mM)	NP40-soluble protein abundance (concentration: 1mM)	NP40-soluble protein abundance (concentration: 2mM)	NP40-soluble protein abundance (concentration: 4mM)	NP40-soluble protein abundance (concentration: 6mM)	NP40-soluble protein abundance (concentration: 8mM)	NP40-soluble protein abundance (concentration: 10mM)
A0A0C4DFU2|P04179|P04179-4 (UniProt P04179)	0.85 ± 0.056	0.843 ± 0.071	0.851 ± 0.071	0.839 ± 0.043	0.814 ± 0.045	0.823 ± 0.052	0.734 ± 0.073	0.776 ± 0.07
A0A0A0MTB8|Q8NI36 (UniProt Q8NI36)	1.1 ± 0.013	1.18 ± 0.047	1.2 ± 0.064	1.55 ± 0.056	2 ± 0.13	2.39 ± 0.2	2.33 ± 0.13	2.39 ± 0.3
A0A0R4J2E2|Q9Y3T6|A0A0D9SG39|E5RHX3|E5RIK1|E5RIQ4 (UniProt Q9Y3T6)	0.88 ± 0.0067	0.877 ± 0.017	0.961 ± 0.019	0.923 ± 0.048	0.94794 ± 0.00022	0.908 ± 0.017	0.89 ± 0.034	0.9192 ± 0.0019
A0A0X1KG71|Q8WX92 (UniProt Q8WX92)	0.9588 ± 0.0051	0.964 ± 0.014	0.9785 ± 0.0083	0.973 ± 0.016	0.957 ± 0.025	0.96 ± 0.012	0.936 ± 0.024	0.946 ± 0.02
A0A087WXI1|Q6NVY1 (UniProt Q6NVY1)	0.948 ± 0.045	0.945 ± 0.042	0.909 ± 0.082	0.875 ± 0.083	0.863 ± 0.087	0.867 ± 0.092	0.861 ± 0.096	0.841 ± 0.096
